High-throughput results (PubChem BioAssay)
Shown are actives, neighbours in structure and some others; about 18% of the full set was active somewhere.
IL1B secr inh: qHTS for Inhibitors of Inflammasome Signaling: IL-1-beta AlphaLISA Primary Screen. 360,000 tested, 4.7% active. THP-1 LPS/ATP IL-1B secretion, AlphaLISA, 16 h; active compounds read low. activity change, % at 57.5 µM; in the data active means activity change below about -50%; inconclusive means mostly about -30% to -49%
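THP-1 cells pretreated 1 hr with compounds (up to 57.5 uM final), then stimulated with LPS (250 ng/mL final) plus ATP (1.25 mM final); secreted IL-1B measured by AlphaLISA after 16 hr, decreased signal indicating inhibition.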
TGFb inhibitor: qHTS for Inhibitors of TGF-b. 410,000 tested, 1.2% active. HepG2 CAGA-GFP TGF-b/SMAD3 reporter, GFP fluorescence, 18 h; TGF-beta stimulated, 500 pg/mL final. Potency, µM (series often up to 46.1 µM), hits mostly inhibitors. AID 588855, 2011; further: nearly all actives have a fitted effect of over 65% in size
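HEPG2 CAGA-GFP cells (1000/well, DMEM with 1% FBS) were pre-incubated 2 h at 37 degrees C, given compound by pin tool, then stimulated with TGF-beta at 500 pg/mL final for 18 h before per-cell GFP fluorescence imaging.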
HepG2 tox: qHTS for Inhibitors of TGF-b: Cytotox Counterscreen | HepG2 CAGA-GFP viability, ATP luminescence, 18 h | Potency, µM (highest dose often 46.1 µM), hits mostly cytotoxic | 410,000 tested, 0.76% active
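CellTiter-Glo luminescence gave cytotoxicity after 18 hours at 37 degrees C. The cells were HepG2 CAGA-GFP in 1% FBS DMEM, stimulated with 500 pg/mL TGF-beta after compound addition. %Activity was normalised to no-cell wells (complete cell-killing) and DMSO (no toxicity), and curves were fitted and classified.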
TDP1 cell noCPT: qHTS for Inhibitors of human tyrosyl-DNA phosphodiesterase 1 (TDP1): qHTS in cells in absence of CPT; DT40 Tdp1-/- hTDP1 cells, no CPT, ATP luminescence, 48 h; Potency, µM (titrated, usually from 46.2 µM), usual class: inhibitors; 420,000 tested, 15% active; further: nearly all actives have a fitted effect of over 55% in size
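DT40 Tdp1-/-;hTDP1 cells, no CPT (DMSO vehicle only), 400 cells/well; compounds pin-transferred; ≥48 hr, 37 °C; CellTiter-Glo 30 min RT dark, luminescence read.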
DT40 TDP1 CPT: qHTS for Inhibitors of human tyrosyl-DNA phosphodiesterase 1 (TDP1): qHTS in cells in presence of CPT; chicken DT40 Tdp1-/-;hTDP1 cells + 20 nM CPT, ATP luminescence, 48 h; Potency, µM (series often up to 46.2 µM), usual class: inhibitors; 420,000 tested, 12% active; further: nearly all actives have a fitted effect of over 55% in size
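Chicken DT40 Tdp1-/- cells complemented with human TDP1, 400 cells/well, exposed to compounds plus 20 nM camptothecin for at least 48 h at 37 C; viability read as ATP content by CellTiter-Glo luminescence.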
TDP1 block: qHTS Assay for Inhibitors of Tyrosyl-DNA Phosphodiesterase (TDP1); Tyrosyl-DNA phosphodiesterase 1 (Homo sapiens), Q9NUW8; 350,000 tested, 0.28% active; AID 485290, 2010; recombinant TDP1, AlphaScreen DNA substrate cleavage; Potency, µM (doses to about 130 µM), actives largely listed as inhibitors; further: nearly all actives have a fitted effect of over 40% in size
Target sequence (Q9NUW8 whole entry, looked up): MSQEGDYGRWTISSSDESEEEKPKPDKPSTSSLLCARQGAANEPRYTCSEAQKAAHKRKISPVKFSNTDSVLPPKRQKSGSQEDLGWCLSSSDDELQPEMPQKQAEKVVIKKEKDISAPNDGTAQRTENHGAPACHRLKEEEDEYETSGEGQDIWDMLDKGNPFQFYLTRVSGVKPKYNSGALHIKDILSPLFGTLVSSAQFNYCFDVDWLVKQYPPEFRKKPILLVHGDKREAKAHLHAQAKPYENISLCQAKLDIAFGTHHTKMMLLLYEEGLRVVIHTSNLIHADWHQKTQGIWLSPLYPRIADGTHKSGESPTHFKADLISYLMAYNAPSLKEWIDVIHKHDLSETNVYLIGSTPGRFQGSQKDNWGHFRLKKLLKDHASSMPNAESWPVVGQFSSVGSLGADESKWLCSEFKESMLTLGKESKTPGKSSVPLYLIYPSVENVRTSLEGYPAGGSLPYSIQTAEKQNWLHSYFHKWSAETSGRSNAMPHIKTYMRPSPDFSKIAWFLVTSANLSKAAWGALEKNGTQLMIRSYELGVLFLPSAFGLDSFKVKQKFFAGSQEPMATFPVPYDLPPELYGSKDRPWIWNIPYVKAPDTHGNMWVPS
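Compounds were preincubated with Tdp1 (1 nM final) for 15 min at room temperature before substrate (15 nM final) started a 5 min reaction; beads (10 ug/ml final) were then added for 10 min before AlphaScreen detection.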
Of the large screens only hits and unclear results are named; the others gave an inactive call. Unless noted, the call rests on the fitted dose curve; in most records, active means well fitted curve in the direction sought with a large enough effect; inconclusive means small, poorly fitted or top-dose-only effect, or another doubt; inactive means no such curve, though single readings can be large; an effect the other way counts as inactive or inconclusive.

Cc1noc(C)c1C(=O)N1CCC2(CCN(Cc3ccc(C#N)cc3)CC2)CC1	TDP1 cell noCPT inconclusive (no result: IL1B secr inh, TGFb inhibitor, HepG2 tox, TDP1 block)
NNC(=O)c1cc2c(N3CCC(Cc4ccccc4)CC3)ncnc2s1	TGFb inhibitor inconclusive, TDP1 cell noCPT 23µM, DT40 TDP1 CPT 16µM
CC(NCC(=O)Nc1ccccc1C(=O)NC1CC1)c1cccc(Cl)c1 (configuration not stated)	TDP1 cell noCPT inconclusive, DT40 TDP1 CPT inconclusive
O=C(O)CCN1C(=O)C(=C2CCCCCC2)SC1=S	none
CC(=O)Nc1cccc(-c2ccnc3c2CC(C(=O)NCc2cccnc2)O3)c1 (configuration not stated)	TDP1 cell noCPT inconclusive (no result: TDP1 block)
COc1ccc(C(=O)NCC(c2ccc(N(C)C)cc2)N2CCCC2)cc1 (configuration not stated)	TDP1 cell noCPT inconclusive, DT40 TDP1 CPT inconclusive (no result: IL1B secr inh)
COc1ccc(N(C)S(=O)(=O)c2ccc(Cl)c(C(=O)NNC(=O)c3ccccc3O)c2)cc1	TGFb inhibitor inconclusive
CCCCNC(=S)Nc1ccc(SC(F)F)cc1	IL1B secr inh -105, TGFb inhibitor inconclusive, TDP1 cell noCPT inconclusive
Cc1ccc(C(O)c2ncc(-c3ccc(C(F)(F)F)cc3)[nH]2)cc1F (configuration not stated)	TGFb inhibitor inconclusive, TDP1 cell noCPT 21µM, DT40 TDP1 CPT inconclusive (no result: TDP1 block)
CCCc1[nH]nc2c1C(c1ccccc1OC)C(C#N)=C(N)O2 (configuration not stated)	IL1B secr inh -53, TDP1 cell noCPT inconclusive, DT40 TDP1 CPT inconclusive
Nc1nc(SCC(=O)N2CCCCC2)[nH]c(=O)c1NC(=O)c1ccccc1F	none
CC(C)N(Cc1nccn1C)C(=O)c1cc(COc2ccc3ncccc3c2)on1	TDP1 cell noCPT 10µM, DT40 TDP1 CPT inconclusive
COc1ccc(NC(=O)N2CCCC2C(=O)Nc2ccc(C)cc2C)cc1 (configuration not stated)	none
COc1ccc(-c2ccc3c(N)c(C(=O)NCc4ccc(Cl)cc4)sc3n2)cc1	TGFb inhibitor inconclusive, TDP1 cell noCPT 15µM, DT40 TDP1 CPT inconclusive (no result: IL1B secr inh, TDP1 block)
O=C(O)c1cccc(S(=O)(=O)Nc2ccccc2Oc2ccccc2)c1	none (no result: TDP1 block)
COc1cccc(NC(=O)Nc2cc(C(=O)O)ccc2N2CC3CC(C2)c2cccc(=O)n2C3)c1 (configuration not stated)	none
OCC1(CCc2ccccc2)CCCN(CCCc2ccccc2)C1 (configuration not stated)	IL1B secr inh -73, TDP1 cell noCPT inconclusive, DT40 TDP1 CPT inconclusive (no result: TDP1 block)
COC(=O)Cn1c(=O)c2cccn2c2ccc(F)cc21	none (no result: IL1B secr inh)
CCc1ccccc1NC(=O)Cn1cc(S(=O)(=O)N2CCCC2)c(S(=O)(=O)N2CCCC2)c1	none (no result: IL1B secr inh)
CCc1ccc(-c2cc(C)no2)cc1S(=O)(=O)N1CCN(C(=O)c2ccco2)CC1	TDP1 cell noCPT 20.6µM
O=C(c1cc(-c2cccnc2)nc2ccccc12)N1CCN(S(=O)(=O)c2ccc(Cl)s2)CC1	TDP1 cell noCPT inconclusive, DT40 TDP1 CPT inconclusive (no result: TDP1 block)
CCOc1ccccc1C1NC(=O)NC(C)=C1C(=O)OCc1ccccc1 (configuration not stated)	TDP1 cell noCPT inconclusive (no result: TDP1 block)
Cc1ccc(C(=O)NCCN2C3=NC[C@H](C)N3C[C@H]2Cc2ccc(O)cc2)cc1Br	TDP1 cell noCPT 21µM, DT40 TDP1 CPT 21µM
Fc1ccc(C(c2nnnn2Cc2cccs2)N2CCN(C3CCCCC3)CC2)cc1 (configuration not stated)	IL1B secr inh inconclusive, TDP1 cell noCPT 21µM, DT40 TDP1 CPT inconclusive
CCC(C)[C@@H](NC(=O)OC(C)(C)C)c1nnc(S(=O)(=O)Cc2cccc(C)c2)o1 (some centres not stated)	IL1B secr inh -116, TGFb inhibitor 8.9µM, TDP1 cell noCPT 4.6µM, DT40 TDP1 CPT 2.1µM
COc1ccc(N(C(C)C(=O)N(C)Cc2ccccc2)S(C)(=O)=O)cc1 (configuration not stated)	TDP1 cell noCPT inconclusive
CCCCNC(=O)C(C1CCCCC1)N(CCN(C)C)C(=O)CCCN1C(=O)NC(c2ccc(-c3ccccc3)cc2)C(C(=O)OCc2ccccc2)=C1C (configuration not stated)	none (no result: IL1B secr inh, TGFb inhibitor, HepG2 tox, TDP1 cell noCPT, DT40 TDP1 CPT)
CCOC(=O)C1(c2ccccc2)SC(C(=O)OCC)(c2ccccc2)S1 (configuration not stated)	IL1B secr inh -66, TDP1 cell noCPT inconclusive (no result: TDP1 block)
COc1ccc(OC)c(CNC(=O)c2ccc3nc(C(C)C)oc3c2)c1	TGFb inhibitor inconclusive, TDP1 cell noCPT 23µM, DT40 TDP1 CPT inconclusive (no result: IL1B secr inh)
Nc1c2c(=O)oc(-c3ccccc3)cc2nn1-c1ccccc1	IL1B secr inh -99, TDP1 cell noCPT inconclusive, DT40 TDP1 CPT 26µM
COc1ccc(S(=O)(=O)Cc2ccc(C(=O)NCc3ccc(C)cc3)o2)cc1	TDP1 cell noCPT 23µM
Cc1ccccc1NC(=O)Cc1nc(COC(=O)c2ncc(Cl)c(Cl)c2Cl)cs1	IL1B secr inh -88, TDP1 cell noCPT inconclusive, DT40 TDP1 CPT inconclusive (no result: TDP1 block)
CCc1ccc(-c2cc(C)no2)cc1S(=O)(=O)NCCCN1CCN(c2ccccc2)CC1	TGFb inhibitor 17.8µM, TDP1 cell noCPT inconclusive, DT40 TDP1 CPT inconclusive
CC(C)(C)c1ccc(C(=O)Nc2nc3nc(-c4ccccc4)cc(=O)n3[nH]2)cc1	none (no result: IL1B secr inh)
COc1cc(OC)c(NC(=O)c2c(N3CCCC3=O)c3cc(C)ccc3n2C)cc1Cl	none (no result: IL1B secr inh)
Cc1ccc(N(CC(=O)N/N=C/c2ccc(OC3CSC3)cc2)S(=O)(=O)c2ccccc2)cc1	none
Cc1cc(C(=O)CSc2n[nH]c(N)n2)c(C)n1-c1cc(F)ccc1F	TDP1 cell noCPT inconclusive
Cc1ccccc1OC1CCN(C(=O)c2cc(COc3ccccc3)on2)CC1	none
COc1ccc(Oc2c(C(F)(F)F)oc3c(CN4CCCC(C)C4)c(O)ccc3c2=O)cc1 (configuration not stated)	TDP1 cell noCPT inconclusive, DT40 TDP1 CPT inconclusive (no result: IL1B secr inh)
O=C(COC(=O)CC1CCCC1)Nc1ccc(Cl)cn1	none
CCCCCC(=O)N1C[C@@H](n2cc(COC(=O)c3ccccc3)nn2)[C@H](O)C[C@@H]1c1ccc(Cl)cc1	TDP1 cell noCPT inconclusive, DT40 TDP1 CPT inconclusive (no result: TDP1 block)
COc1ccc(-n2c(SCC(=O)NCc3ccc(C)cc3)nc3n[nH]c(C)c3c2=N)cc1	TDP1 cell noCPT 4.1µM, DT40 TDP1 CPT 6.5µM (no result: IL1B secr inh)
CCC(=O)N1CCc2cc(Br)cc(S(=O)(=O)NCc3ccccc3)c21	TDP1 cell noCPT inconclusive (no result: IL1B secr inh)
